Dicer processing – human Dicer pre-microRNA cleavage inhibition | Q9UPY3 | cat-ELCCA pre-miR-21 Dicer processing, chemiluminescence; stronger effect = higher value | z-score at 25 µM | 47,000 compounds, 6% hits; in the data active = z-score above about 3, passing the limit was not always enough;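 also: higher signal means more uncleaved substrate so more Dicer inhibition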
Target sequence (Q9UPY3 whole entry, looked up): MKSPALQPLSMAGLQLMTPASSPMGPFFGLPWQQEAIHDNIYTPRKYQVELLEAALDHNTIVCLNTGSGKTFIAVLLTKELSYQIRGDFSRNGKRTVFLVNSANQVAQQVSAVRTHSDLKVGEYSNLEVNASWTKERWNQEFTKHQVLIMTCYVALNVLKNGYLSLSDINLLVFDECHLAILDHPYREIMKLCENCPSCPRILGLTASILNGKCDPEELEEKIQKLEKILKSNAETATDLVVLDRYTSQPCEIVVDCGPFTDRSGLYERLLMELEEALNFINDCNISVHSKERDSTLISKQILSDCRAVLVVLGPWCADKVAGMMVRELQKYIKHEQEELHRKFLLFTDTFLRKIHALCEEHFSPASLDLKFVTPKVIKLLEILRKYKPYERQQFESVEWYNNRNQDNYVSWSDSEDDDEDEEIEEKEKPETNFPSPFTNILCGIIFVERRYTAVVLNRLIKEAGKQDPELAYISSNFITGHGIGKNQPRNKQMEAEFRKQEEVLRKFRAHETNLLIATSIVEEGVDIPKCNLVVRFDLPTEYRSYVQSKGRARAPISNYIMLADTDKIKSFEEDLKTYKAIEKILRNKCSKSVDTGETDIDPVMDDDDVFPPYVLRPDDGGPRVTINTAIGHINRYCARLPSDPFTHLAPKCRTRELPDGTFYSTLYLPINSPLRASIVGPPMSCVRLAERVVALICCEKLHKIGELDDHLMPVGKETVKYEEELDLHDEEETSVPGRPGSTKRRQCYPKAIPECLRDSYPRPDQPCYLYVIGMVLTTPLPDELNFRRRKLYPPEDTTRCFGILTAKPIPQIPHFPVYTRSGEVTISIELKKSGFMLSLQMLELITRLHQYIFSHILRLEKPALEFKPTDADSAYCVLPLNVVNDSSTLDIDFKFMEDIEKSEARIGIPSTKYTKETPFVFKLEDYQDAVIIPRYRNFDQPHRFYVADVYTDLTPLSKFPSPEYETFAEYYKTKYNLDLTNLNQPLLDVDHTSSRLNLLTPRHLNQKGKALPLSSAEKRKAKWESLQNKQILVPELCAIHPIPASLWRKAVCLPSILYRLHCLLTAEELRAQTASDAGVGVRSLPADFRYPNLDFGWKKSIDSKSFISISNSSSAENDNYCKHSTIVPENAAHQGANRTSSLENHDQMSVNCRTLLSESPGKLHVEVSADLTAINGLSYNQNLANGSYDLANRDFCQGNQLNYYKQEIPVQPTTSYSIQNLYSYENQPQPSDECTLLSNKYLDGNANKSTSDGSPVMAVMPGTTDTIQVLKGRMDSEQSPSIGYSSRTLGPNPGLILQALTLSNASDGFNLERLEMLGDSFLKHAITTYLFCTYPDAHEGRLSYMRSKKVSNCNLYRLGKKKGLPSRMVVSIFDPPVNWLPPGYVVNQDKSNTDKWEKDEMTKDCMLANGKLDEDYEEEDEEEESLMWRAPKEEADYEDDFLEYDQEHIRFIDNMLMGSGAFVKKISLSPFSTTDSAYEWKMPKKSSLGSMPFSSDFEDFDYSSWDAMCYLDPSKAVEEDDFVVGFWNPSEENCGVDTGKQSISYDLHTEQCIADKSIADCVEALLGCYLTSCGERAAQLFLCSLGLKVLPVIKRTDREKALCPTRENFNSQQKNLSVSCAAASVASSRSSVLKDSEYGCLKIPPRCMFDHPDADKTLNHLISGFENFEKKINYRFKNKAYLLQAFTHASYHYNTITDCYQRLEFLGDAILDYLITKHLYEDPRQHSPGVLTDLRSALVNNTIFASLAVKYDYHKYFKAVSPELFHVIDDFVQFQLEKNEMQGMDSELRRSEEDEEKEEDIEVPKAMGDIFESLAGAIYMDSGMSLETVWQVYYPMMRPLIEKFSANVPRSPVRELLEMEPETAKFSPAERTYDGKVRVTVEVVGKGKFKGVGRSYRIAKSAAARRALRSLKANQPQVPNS
Of the large screens only hits and unclear results are named; the others gave an inactive call. The full list was thinned out, with hits kept by preference.

O=c1oc2c(-c3cccc(F)c3)cc(O)cc2s1	Dicer processing 5
NN/C(N)=N/C(N)=Nc1ccc(F)cc1	Dicer processing 3.05
Clc1ccccc1CN1CCN(Cc2ccco2)CC1	none
Cc1nc(C)c(-c2csc(Nc3ccc(O)cc3)n2)s1	Dicer processing 6.1
CCOC(=O)N(/N=C/c1sc2ccccc2c1C)SC(Cl)(Cl)Cl	none
Cn1cc(Cl)c(/C=C(\C#N)C(=O)c2ccc(Cl)cc2)n1	none
Cc1nnc(N2C(=O)C(=O)/C(=C(/O)c3ccc(Cl)cc3)C2c2ccccc2F)s1 (configuration not stated)	none
CN=C(Nc1cc(C)c(C)cc1C)SC	none
CCCC(NC(=O)c1ccco1)C(=O)O (configuration not stated)	none
COc1ccc(/C(O)=C2/C(=O)C(=O)N(CCCN(C)C)C23C(=O)N(C)c2ccccc23)cc1 (configuration not stated)	Dicer processing 3.7
Cc1cc(-c2noc(COc3ccccc3F)n2)c2ccccc2n1	none
CCCCCc1ccc(C(=O)NN)cc1	none
COC(=O)c1sccc1N/N=C/c1c(F)cccc1Cl	none
Cc1c(Cl)cccc1-n1c(CCc2ccc(O)cc2)n[nH]c1=S	none
N#CCCN/N=C/c1ccc2c(c1)OCO2	none
COc1ccc(OC)c(C2C3=C(CC(C)(C)CC3=O)NC3=C2C(=O)c2ccccc23)c1 (configuration not stated)	none
CN(/N=C/c1ncc(C(F)(F)F)cc1Cl)C(=O)Nc1ccc(OC(F)(F)F)cc1	none
O=C(Nc1nc(C(F)(F)F)c(-c2ccccc2)s1)c1cccs1	none
Cc1nc(N2CCCCC2)c(C#N)c(C)c1[N+](=O)[O-]	Dicer processing 4.5
Cc1ccc(N=Cc2c(C)[nH]n(-c3ccc(C)cc3)c2=O)cc1	Dicer processing 4
Cc1nn(C)c(N2CCOCC2)c1[N+](=O)[O-]	none
Cc1cc(C)c(N=c2oc(C(C)(C)C)cs2)cc1C	none
NNC(=O)CSc1ccnc2cc(Cl)ccc12	none
O=C1C=CC(=O)C2C3c4ccccc4C(c4ccccc43)C12 (configuration not stated)	none
Cc1noc(/C=C/c2ccc(N3CCCC3)cc2)c1[N+](=O)[O-]	Dicer processing 3.3
CCOC(=O)C(C)Nc1n[nH]c(=S)[nH]c1=O (configuration not stated)	none
O=S(=O)(CCSc1ncccn1)c1ccc(F)cc1	Dicer processing 3
O=C(NC(CO)C(=O)O)c1ccccc1 (configuration not stated)	none
COc1ccc(C2CC(=O)c3cnc4[nH]n(-c5ccccc5)c(=O)c4c3C2)cc1OC (configuration not stated)	none
COC(=O)c1sccc1N/N=C(\C#N)S(=O)(=O)c1cccs1	none
Clc1ccccc1/C=N/Nc1nc(-c2ccccc2)cs1	none
Cn1cc(Br)c(NC(=O)c2cc(C(F)(F)F)cc(C(F)(F)F)c2)n1	none
CCCCOC(=O)C1=C(C)NC2=C(C(=O)CCC2)C1c1cc(Br)c(O)c(OCC)c1 (configuration not stated)	Dicer processing 3.2
COC(=O)C1=C(C)NC2=C(C(=O)CC(c3ccc(OC)cc3)C2)C1c1ccc(OC)cc1 (configuration not stated)	none
CC(C)(C)C1=CC(=O)C(C(C)(C)C)=CC1=O	none
Cc1cccc(NC(=O)/C=C/C(=O)O)c1	none
O=S(=O)(CCN(Cc1cccs1)S(=O)(=O)c1ccc(Cl)cc1)c1ccc(Cl)cc1	none
CCN(CC)c1ccc(Nc2nc(-c3ccc(O)cc3O)cs2)cc1	none
CCOc1cc(C2Nc3ccccc3-c3nnc(SC)nc3O2)ccc1O (configuration not stated)	Dicer processing 5.03
FC(F)(F)c1[nH]ncc1-c1nnnn1-c1ccc(Cl)cc1	Dicer processing 4.8
COc1ccc(/C=C/c2ccc(OC)cc2)cc1	Dicer processing 3.1
COCCCn1c2c(c(=O)[nH]c1=O)C(c1ccc(Cl)cc1)C1=C(N2)c2ccccc2C1=O (configuration not stated)	none
Cc1ccc(NC2=CC(=O)CC(C)(C)C2)cc1C	Dicer processing 3.47
COc1cccc(Nc2nc3ccccc3s2)c1	none
CN(C)CCCOC(=O)c1cc2ccccc2o1	none
Cc1c2c(=O)n(-c3nc4ccccc4s3)nc-2cc(O)n1Cc1ccccc1	none
COc1ccc(O)c(C2=NN3C(C2)c2cccc(OC)c2OC3c2ccc(OC)c(O)c2)c1 (configuration not stated)	none
Cc1cc(C)n(-c2ccc(Sc3ccccn3)nn2)n1	none
Cc1ccc(C2C=C(c3ccccc3)Nc3nc(NS(=O)(=O)c4ccc(C)cc4)nn32)cc1 (configuration not stated)	Dicer processing 4
Cn1c(-c2cc(Br)cs2)nc(=O)c2ccccc21	none
CCNC(=S)N/N=C/c1cc(OC)c(OC)c(OC)c1	none
Clc1ccc2nc3c(nc2c1)Nc1ccccc1S3	none
COC(=O)c1ccc(C(=O)OC)c(N2C(=O)CSCC2=O)c1	none
Cc1ccc(-n2nnnc2SCC(=O)c2ccccc2)c(C)c1	none
CCc1ccc(-c2cc(O)cc3sc(=O)oc23)cc1	none
CC(c1ccccc1)n1c(C2CC(=O)N(c3ccccc3)C2)nc2ccccc21 (configuration not stated)	Dicer processing 4.67
CSc1cc(-c2ccc(F)cc2)nn1S(=O)(=O)c1cc(C(F)(F)F)cc(C(F)(F)F)c1	none
O=C(/C=C/Sc1ccccn1)c1cccc(Br)c1	none
COc1cccc(C2C(C(=O)OC(C)C)=C(C)NC3=C2C(=O)CC(c2cccs2)C3)c1OC (configuration not stated)	none
CC1=C(C(=O)OC2CCCCC2)C(c2ccc(C)cc2)C2=C(CCCC2=O)N1 (configuration not stated)	none
Cc1[nH]c2ccccc2c(=O)c1CN1CCCC1	none
CC1SC(c2ccc(C(F)(F)F)cc2)N(c2ccc(C(F)(F)F)cc2)C1=O (configuration not stated)	none
Cn1cnc2c(NCc3ccco3)ncnc21	none
COC(=O)c1ccc2c(c1)N(C)S(=O)(=O)c1cnc(SC)nc1-2	none
COc1ccc(OC)c(C2Nc3ccccc3NC3=C2C(=O)CC(c2ccc(OC)c(OC)c2)C3)c1 (configuration not stated)	none
CCOC(=O)/C(C#N)=C/N=C(N/N=C(\C)c1ccc(Cl)c(Cl)c1)SC	none
COc1ccc(-c2nc(-c3cc4cc(OC)ccc4[nH]c3=O)no2)cc1	none
CCOC(=O)c1cnc(O/N=C/c2ccc(C#N)cc2)nc1C(F)(F)F	none
O=C(c1ccc(Cl)cc1)n1c(=O)oc2ccccc21	none
CSc1nc(-c2ccccc2)nc(Nc2ccc(C(F)(F)F)cc2)c1C#N	none
O=S(=O)(Nc1ccc2oc(-c3ccc(Cl)cc3)nc2c1)c1ccccc1	Dicer processing 4.03
c1ccc(Nc2nc3c(s2)CCCC3)cc1	Dicer processing 4
C=CCN(c1ccccc1C1=N/C(=C\c2ccc(C)cc2)C(=O)O1)S(=O)(=O)c1ccc(Cl)cc1	none
Nc1nc(NS(=O)(=O)c2cc(C(F)(F)F)cc(C(F)(F)F)c2)cc(-c2ccc(F)cc2)n1	none
CC(C)(C)c1ccc(-c2nnnn2Cc2c(Cl)cccc2Cl)cc1	none
Cc1nn(-c2cccc(C(F)(F)F)c2)c(=O)c2nc(-c3ccccc3)sc12	none
CCOC(=O)N1CCCN=C1SC	none
Cc1cc(-c2nn(C)c(=O)c3ccccc23)cc(C)c1OCC(=O)NNC(=O)Nc1ccc(Cl)cc1	none
CCOC(=O)c1c(C)n(-c2ccccc2)c2ccc(OC(=O)c3cccs3)cc12	none
CCOC(=O)C1=C(C)Nc2nnnn2C1c1ccc(OC)c(OC)c1 (configuration not stated)	none
CC(C)n1c(SCC(=O)c2ccccc2)nc2cc(Cl)ccc21	none
Cc1csc2c(=O)sc(NC(=O)c3ccco3)nc12	none
O=C(NC(=S)Nc1ccccc1Cl)c1ccccc1	none
CC(C)COC(=O)c1ccc2c(c1)C1C=CCC1C(c1ccc(F)cc1)N2 (configuration not stated)	none

Screening results (PubChem)
